Records with an inconclusive call do not appear. Where a call stands in place of a potency, no number is given. Active and inactive are the calls of the source. Calls come from the whole dose curve; as a rule, active = well fitted cell-killing curve with a large enough effect; inconclusive = small, poorly fitted or top-dose-only effect, or effect the other way; inactive = flat fitted curve, though single readings scatter.
Assay: MultiTox-Fluor Cytotoxicity Assay - LYMP1-001 - Dead Cells (AID 946)
Conditions: LYMP1-001 lymphoblastoid cells, dead-cell protease fluorescence; series mostly up to 92.2 µM
Text: NIH Chemical Genomics Center [NCGC]
NIH Molecular Libraries Screening Centers Network [MLSCN]
National Institutes of Environmental Health Sciences [NIEHS]
National Toxicology Program [NTP]
We have developed a 1536-well cell-based assay for quantitative high throughput screening (qHTS) against a number of cell lines to determine in vitro cytotoxicity of small molecules. This particular assay uses a human lymphoblastoid cell line (LYMP1-001) purchased from Coriell Institute for Medical Research.
NCGC Assay Protocol Summary:
The MultiTox-Fluor Cytotoxicity Assay (Promega) is a homogeneous method to simultaneously measure the relative number of live and dead cells in culture by detecting changes in cell membrane integrity. There are two fluorogenic peptide substrates in the assay reagent. Viable cells are determined when the cell-permeant substrate (GF-AFC) enters the cell and is cleaved by protease from live cells resulting in liberated fluorophore. This live-cell protease activity restricted to viable cells is proportional to cell number. The dead cells are determined by using fluorogenic cell-impermeant peptide substrate (bis-AAF-R110) which cleaved by dead cell proteases leaking from damaged cell membrane.
Using the MultiTox-Fluor Cytotoxicity Assay, the relative number of dead cells was measured in the lymphoblastoid cell line with complete culture medium following compound treatment for 16 hours. The assay was performed in opaque black Kalypsys 1536-well plates. In the screen, tetraoctylammonium bromide was used as positive control. Library compounds were measured for their ability to cause acute toxicity in the cell line, as reflected by an increase in dead cell protease activity, in a concentration-dependent manner. Data were normalized to the controls for basal activity (DMSO only) and 100% stimulation (15 uM tetraoctylammonium bromide). AC50 values were determined from concentration-response data modeled with the standard Hill equation.
qHTS protocol for MultiTox-Fluor Cytotoxicity assay
[Step] [Parameter] [Value] [Description]
1. Reagent; 5 uL; 2500 lymphoblastoid cells/well
2. Time; 5 hr; 37 C incubation
4. Controls; 23 nL; Tetraoctylammonium bromide 6.4pM to 92 uM
5. Time; 16 hr; 37 C incubation
6. Reagent; 5 uL; MuliTox-Fluor Assay reagent
7. Time; 60 min; Room Temperature
8. Detection; dead-cell fluorescence (Ex/Em=485/520); EnVision plate reader
Keywords: cytotoxicity, lymphoblastoid cell line, fluorescence, NTPHTS, NTPHTS_NCGC, NIEHS, EPA, DSSTox, MLSMR, MLSCN, NIH Roadmap, qHTS, NCGC
Potency is the fitted concentration of half-maximal effect.

| SMILES | Potency |
| --- | --- |
| Cc1cc(CC(=O)O)n(C)c1C(=O)c1ccc(Cl)cc1 | inactive |
| CCCCCCCCCCCCOS(=O)(=O)O | inactive |
| Nc1ccc(S(=O)(=O)Nc2nccs2)cc1 | inactive |
| NCCNCCNCCNCCN | inactive |
| O=C1O[C@H]([C@@H](O)CO)C(O)=C1O | inactive |
| CC1(C)[C@@H]2CC[C@@]1(C)C(=O)C2 | inactive |
| Oc1cccc(O)c1 | inactive |
| Cc1cc2nc3c(=O)[nH]c(=O)nc-3n(C[C@H](O)[C@H](O)[C@H](O)CO)c2cc1C | 39.8 µM (active) |
| COc1ccccc1O | inactive |
| Cc1c(O)cccc1C(=O)N[C@@H](CSc1ccccc1)[C@H](O)CN1C[C@H]2CCCC[C@H]2C[C@H]1C(=O)NC(C)(C)C | 31.6 µM (active) |
| NCCNCCNCCN | inactive |
| O=C1c2c(O)cccc2Cc2cccc(O)c21 | inactive |
| NC(=O)N/N=C/c1ccc([N+](=O)[O-])o1 | inactive |
| NC(=O)c1ncn([C@@H]2O[C@H](CO)[C@@H](O)[C@H]2O)n1 | inactive |
| CCCCOC(=O)c1ccc(O)cc1 | inactive |
| CC12CCC(CC1)C(C)(C)O2 | inactive |
| C[C@]12C[C@H](O)[C@H]3[C@@H](CCC4=CC(=O)CC[C@@]43C)[C@@H]1CC[C@@H]2C(=O)CO | inactive |
| [Cl][In]([Cl])[Cl] | inactive |
